# Source: PubChem BioAssay
# The source made the active and inactive calls.
# Legend:
# [1] = small molecules captured by biotinylated probe aFSTL3 – biochemical, small-molecule microarray, fluorescence 635/667, stem cell growth factor project, primary screen (AID 1064); conditions: higher = more signal;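 also: measures binding of the biotinylated anti-FSTL3 antibody to printed compounds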
# [2] = binders from COS7 lysate, DM2A8 probe, primary screen, torsin A project, cell lysate, small-molecule microarray, fluorescence 635/667 (AID 1065); conditions: higher = more signal, COS7 lysate expressing mutant human TOR1A
# [3] = small molecules captured by biotinylated probe aFGF2 – biochemical, small-molecule microarray, fluorescence 635/667, stem cell growth factor project, primary screen (AID 1067); conditions: higher = more signal;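 also: measures binding of biotinylated aFGF2 protein to printed compounds on slides; z-score merges feature fluorescence and signal-to-noise across triplicate slides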
# [4] = small molecules captured by biotinylated probe aFGF10 – biochemical, small-molecule microarray, fluorescence 635/667, stem cell growth factor project, primary screen (AID 1071); conditions: higher = more signal;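 also: score merges 667 nm spot intensity and signal to noise from triplicate slides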
# [5] = molecular target: Neurogenic locus notch homolog protein 2 (Homo sapiens) (UniProt Q04721); assay: small molecules binding Notch2 protein – biochemical, small-molecule microarray, 635 nm fluorescence, stem cell growth factors, primary screen (AID 1073); conditions: higher = more signal
# [6] = molecular target: Pro-neuregulin-1, membrane-bound isoform (Homo sapiens) (UniProt Q02297); assay: small molecules binding neuregulin-1 protein – biochemical, small-molecule microarray, fluorescence 635/667, psychiatric disease protein project, primary screen (AID 1075); conditions: NRG1 binding, 635 nm fluorescence, higher = more signal;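 also: score combines 667 nm spot fluorescence with signal to noise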
# [7] = system: Neuregulin-1 EGF-like domain; assay: small molecules binding NRG1 EGF domain – biochemical, small-molecule microarray, 635 nm fluorescence, primary screen (AID 1081); conditions: higher = more signal;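 also: binding of the protein to compounds printed on small-molecule microarray slides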
# [8] = FRG1 expression reporter modulators in myotubes – cell-based, C2C12 myotubes, firefly/Renilla luciferase, luminescence, FRG1 inhibition for FSHD, primary screen (AID 1084); conditions: FRG1 promoter luciferase, higher = more signal, called active from +8 up or from −8 down
# [9] = small molecules captured by biotinylated probe aFST – biochemical, small-molecule microarray, fluorescence 635/667, stem cell growth factor project, primary screen (AID 1086); conditions: higher = more signal;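 also: score merges 667 nm fluorescence with signal-to-noise of each printed compound spot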
# [10] = binders of probe aHhip on microarray, primary screen, stem cell growth factor project, biochemical, small-molecule microarray, fluorescence 635/667 (AID 1087); conditions: higher = more signal;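 also: score merges spot fluorescence at 667nm with spot signal to noise ratio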
# [11] = system: PRMT1 (protein arginine N-methyltransferase 1); assay: small molecules binding arginine methyltransferase PRMT1 – biochemical, small-molecule microarray, 635 nm fluorescence, primary screen (AID 1088); conditions: higher = more signal;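 also: binding of Prmt1 protein to compounds spotted on small-molecule microarray slides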
# [12] = growth effects on S. cerevisiae YJM789 – YJM789 clinical isolate, OD600, 24 h, basal, primary screen (AID 1089); conditions: higher = more signal, called active from +8 up or from −8 down;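 also: growth of clinical yeast isolate S. cerevisiae YJM 789 seeded 1000 cells per well; test concentration not given here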
# [13] = S. pombe growth modifiers, basal conditions – strain 972, OD600, 24 h, no modulator, primary screen (AID 1090);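 also: basal condition with compound alone and no growth modifier present; test concentration not given here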; conditions: S. pombe 972 growth, higher = more signal, called active from +8 up or from −8 down
# [14] = budding yeast growth modifiers under rapamycin – strain BY4716, OD600, 96 h, primary screen (AID 1091); also: test concentration not given here; conditions: S. cerevisiae BY4716 + rapamycin, higher = more signal, called active from +8 up or from −8 down
# [15] = molecular target: Torsin-1A-interacting protein 2 (Homo sapiens) (UniProt Q8NFQ8); assay: small molecules binding lysate-expressed LULL1 – cell lysate, human LULL1 lysate, 635/667 nm fluorescence, primary screen (AID 1092); conditions: small-molecule microarray, hLULL1 lysate binding, 635 nm fluorescence; higher = more signal;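 also: probe is lysate of COS7 cells overexpressing human LULL1; score merges per-feature 667 nm fluorescence with signal-to-noise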
# [16] = optical density change of DRC41 E. coli – strain DRC41, OD650, 24 h, E. coli filamentation project, primary screen (AID 1093);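 also: MC1000 strain lacking acrAB efflux and sulA so SOS filamentation is blocked; test concentration not given here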; conditions: E. coli DRC41 growth, higher = more signal, called active from +8 up or from −8 down
# [17] = probe aLefty2 binding to arrayed compounds – biochemical, biotinylated probe, 635/667 nm fluorescence, primary screen (AID 1094); conditions: small-molecule microarray, higher = more signal;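 also: score merges spot fluorescence near 667 nm with spot signal-to-noise ratio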
# [18] = system: Noggin (protein binding on small-molecule microarray); assay: small molecules binding Noggin protein – biochemical, 635/667 nm fluorescence, primary screen (AID 1095); conditions: 635 nm fluorescence, higher = more signal;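 also: score merges 667 nm feature fluorescence with signal to noise over triplicate slides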
# [19] = molecular target: Neurogenic locus notch homolog protein 3 (Homo sapiens) (UniProt Q9UM47); assay: small molecules binding NOTCH3 protein – biochemical, 635/667 nm fluorescence, primary screen (AID 1096); conditions: small-molecule microarray, 635 nm fluorescence, higher = more signal
# [20] = probe aEGFR binding to arrayed compounds – biochemical, biotinylated probe, 635/667 nm fluorescence, primary screen (AID 1097); conditions: small-molecule microarray, higher = more signal;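 also: probe is a biotinylated anti-EGFR antibody binding compounds printed on slides; score combines fluorescence near 667 nm and signal to noise of each spot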
# Sequence of Pro-neuregulin-1, membrane-bound isoform (Homo sapiens) (Q02297 whole entry, looked up, the tested form may be a part, canonical isoform): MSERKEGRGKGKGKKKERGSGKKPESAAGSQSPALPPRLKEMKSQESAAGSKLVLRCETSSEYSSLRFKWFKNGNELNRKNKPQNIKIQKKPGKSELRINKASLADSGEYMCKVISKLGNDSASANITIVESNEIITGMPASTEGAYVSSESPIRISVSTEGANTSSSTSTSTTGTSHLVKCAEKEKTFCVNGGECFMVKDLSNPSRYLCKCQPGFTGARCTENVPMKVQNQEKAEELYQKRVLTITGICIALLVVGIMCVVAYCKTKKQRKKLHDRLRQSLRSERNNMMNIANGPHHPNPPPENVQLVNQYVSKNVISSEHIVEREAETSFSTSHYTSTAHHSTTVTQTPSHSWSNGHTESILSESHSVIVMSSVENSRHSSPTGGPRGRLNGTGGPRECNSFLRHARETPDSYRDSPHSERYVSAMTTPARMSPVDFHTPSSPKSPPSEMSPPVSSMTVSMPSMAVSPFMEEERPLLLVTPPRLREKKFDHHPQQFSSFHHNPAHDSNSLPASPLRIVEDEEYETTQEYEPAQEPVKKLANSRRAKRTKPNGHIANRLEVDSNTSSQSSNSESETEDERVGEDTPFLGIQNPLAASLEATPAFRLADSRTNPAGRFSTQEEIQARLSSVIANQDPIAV
# Sequence of Torsin-1A-interacting protein 2 (Homo sapiens) (Q8NFQ8 whole entry, looked up): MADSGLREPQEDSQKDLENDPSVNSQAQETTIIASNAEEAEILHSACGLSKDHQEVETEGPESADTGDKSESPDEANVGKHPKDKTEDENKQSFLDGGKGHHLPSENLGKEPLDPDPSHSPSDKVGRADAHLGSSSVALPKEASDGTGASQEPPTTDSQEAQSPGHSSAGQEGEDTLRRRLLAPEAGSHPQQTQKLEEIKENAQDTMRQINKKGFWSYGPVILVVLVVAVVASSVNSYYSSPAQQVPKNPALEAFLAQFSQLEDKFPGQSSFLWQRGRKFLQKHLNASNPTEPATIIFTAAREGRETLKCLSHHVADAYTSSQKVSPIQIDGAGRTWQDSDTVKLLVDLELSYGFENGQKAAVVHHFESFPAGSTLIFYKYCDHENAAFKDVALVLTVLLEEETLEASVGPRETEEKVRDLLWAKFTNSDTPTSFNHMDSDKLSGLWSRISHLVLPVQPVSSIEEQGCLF
# Sequence of Neurogenic locus notch homolog protein 2 (Homo sapiens) (Q04721 whole entry, looked up, canonical isoform): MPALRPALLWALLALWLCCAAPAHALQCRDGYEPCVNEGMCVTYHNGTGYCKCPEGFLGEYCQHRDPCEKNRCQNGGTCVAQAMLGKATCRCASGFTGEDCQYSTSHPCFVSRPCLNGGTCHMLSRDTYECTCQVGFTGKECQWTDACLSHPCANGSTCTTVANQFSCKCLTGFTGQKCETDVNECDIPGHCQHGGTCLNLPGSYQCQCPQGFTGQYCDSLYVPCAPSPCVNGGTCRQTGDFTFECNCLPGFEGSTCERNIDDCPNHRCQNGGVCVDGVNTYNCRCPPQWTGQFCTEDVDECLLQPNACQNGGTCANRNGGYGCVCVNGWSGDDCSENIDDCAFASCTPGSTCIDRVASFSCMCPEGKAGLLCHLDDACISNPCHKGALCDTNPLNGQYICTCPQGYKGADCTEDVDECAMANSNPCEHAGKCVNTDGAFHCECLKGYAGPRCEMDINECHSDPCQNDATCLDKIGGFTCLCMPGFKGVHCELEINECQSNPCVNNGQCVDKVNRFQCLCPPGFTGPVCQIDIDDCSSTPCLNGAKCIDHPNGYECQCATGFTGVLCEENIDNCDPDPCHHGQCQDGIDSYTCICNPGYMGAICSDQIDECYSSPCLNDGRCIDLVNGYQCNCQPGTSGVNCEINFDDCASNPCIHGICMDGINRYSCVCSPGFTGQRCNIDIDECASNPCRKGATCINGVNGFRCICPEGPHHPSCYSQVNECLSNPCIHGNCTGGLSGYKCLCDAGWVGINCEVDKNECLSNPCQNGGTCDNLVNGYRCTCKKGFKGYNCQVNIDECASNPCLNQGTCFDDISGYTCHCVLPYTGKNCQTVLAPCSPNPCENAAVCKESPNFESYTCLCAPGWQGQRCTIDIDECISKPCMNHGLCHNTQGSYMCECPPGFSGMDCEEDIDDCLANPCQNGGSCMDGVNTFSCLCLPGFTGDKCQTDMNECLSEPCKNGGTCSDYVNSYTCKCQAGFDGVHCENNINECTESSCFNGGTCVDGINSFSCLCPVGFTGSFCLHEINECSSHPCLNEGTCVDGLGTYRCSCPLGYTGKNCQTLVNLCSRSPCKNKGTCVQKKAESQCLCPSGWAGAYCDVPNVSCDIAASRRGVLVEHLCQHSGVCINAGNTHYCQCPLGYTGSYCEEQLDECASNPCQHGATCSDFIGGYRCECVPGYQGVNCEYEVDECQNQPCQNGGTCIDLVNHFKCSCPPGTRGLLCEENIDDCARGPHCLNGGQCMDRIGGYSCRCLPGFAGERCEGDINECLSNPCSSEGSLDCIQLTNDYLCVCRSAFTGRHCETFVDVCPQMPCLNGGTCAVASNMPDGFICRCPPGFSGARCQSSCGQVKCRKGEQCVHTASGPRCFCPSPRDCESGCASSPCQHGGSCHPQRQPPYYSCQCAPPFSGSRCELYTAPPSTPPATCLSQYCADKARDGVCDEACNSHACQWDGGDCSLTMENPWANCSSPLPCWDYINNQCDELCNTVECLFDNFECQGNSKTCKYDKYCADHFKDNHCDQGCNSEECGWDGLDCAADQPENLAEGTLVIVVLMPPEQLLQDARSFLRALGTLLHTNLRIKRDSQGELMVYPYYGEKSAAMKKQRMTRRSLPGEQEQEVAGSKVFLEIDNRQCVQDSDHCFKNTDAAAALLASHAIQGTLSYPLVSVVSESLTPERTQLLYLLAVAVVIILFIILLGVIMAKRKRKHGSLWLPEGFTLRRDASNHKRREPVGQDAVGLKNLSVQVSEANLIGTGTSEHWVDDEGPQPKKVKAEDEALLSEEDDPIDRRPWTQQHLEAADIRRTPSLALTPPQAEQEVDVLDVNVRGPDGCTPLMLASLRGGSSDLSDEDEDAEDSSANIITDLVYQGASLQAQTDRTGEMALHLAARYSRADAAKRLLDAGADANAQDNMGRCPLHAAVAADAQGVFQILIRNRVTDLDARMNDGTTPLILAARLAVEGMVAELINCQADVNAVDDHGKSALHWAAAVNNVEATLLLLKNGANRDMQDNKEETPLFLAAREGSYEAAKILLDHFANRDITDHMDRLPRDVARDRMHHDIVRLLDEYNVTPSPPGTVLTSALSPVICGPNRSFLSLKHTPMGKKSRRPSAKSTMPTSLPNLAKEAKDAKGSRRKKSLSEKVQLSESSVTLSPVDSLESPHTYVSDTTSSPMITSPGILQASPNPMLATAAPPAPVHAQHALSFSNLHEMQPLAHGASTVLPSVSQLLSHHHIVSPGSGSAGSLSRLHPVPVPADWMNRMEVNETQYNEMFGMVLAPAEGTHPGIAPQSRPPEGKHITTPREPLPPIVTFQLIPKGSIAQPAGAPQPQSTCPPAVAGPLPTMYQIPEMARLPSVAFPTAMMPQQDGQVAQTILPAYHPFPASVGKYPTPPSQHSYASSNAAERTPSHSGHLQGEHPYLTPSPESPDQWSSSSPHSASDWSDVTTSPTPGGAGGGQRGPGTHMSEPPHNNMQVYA
SMILES,composite z-score [1],composite z-score [2],composite z-score [3],composite z-score [4],composite z-score [5],composite z-score [6],composite z-score [7],z-score [8],composite z-score [9],composite z-score [10],composite z-score [11],z-score [12],z-score [13],z-score [14],composite z-score [15],z-score [16],composite z-score [17],composite z-score [18],composite z-score [19],composite z-score [20]
O=C1O[C@@H](c2ccccc2)[C@@H](c2ccccc2)N2[C@@H](c3ccccc3OCCO)[C@]3(C(=O)Nc4ccc(C#CC5=CCCCC5)cc43)[C@@H](C(=O)NC[C@H](O)c3ccccc3)[C@H]12,-0.595,2.06,0.0296,0.648,0.948,1.42,1.01,-0.279 (inactive),0.517,-0.0391,1.55,1.03 (inactive),0.112 (inactive),3.61 (inactive),2.38,1.38 (inactive),-0.273,0.988,1.11,-0.0371
C=CCOC(=O)[C@H]1[C@@H]2C(=O)O[C@@H](c3ccccc3)[C@@H](c3ccccc3)N2[C@@H](c2ccc(OCCOC(=O)[C@H]3C[C@H]4C(=O)N[C@@H](CCCC[N+](C)(C)C)C(=O)N4[C@H]3c3cccc(OCCO)c3)cc2)[C@]12C(=O)Nc1ccc(I)cc12,-0.345,0.46,-0.0937,0.723,0.312,0.288,0.755,0.707 (inactive),-0.278,-0.126,1.29,1.11 (inactive),2.23 (inactive),4.75 (inactive),0.7,0.396 (inactive),-0.166,0.673,0.456,0.002
COC1(C)CN(Cc2ccccc2Br)[C@H](/C=C/c2ccccc2)[C@H](Cc2ccccc2)O1 (stereo not given in full),-0.366,0.115,-0.194,-0.0452,-0.669,-0.435,-0.426,-0.916 (inactive),-0.317,0.0373,-0.355,-0.0969 (inactive),0.239 (inactive),0.243 (inactive),-0.92,1.07 (inactive),-0.231,-0.391,-0.789,-0.159
O=C1C[C@]2(c3ccc([N+](=O)[O-])cc3)C(=O)N(Cc3ccccc3)c3cc(CO)ccc3[C@H]2N1CC12CC3CC(CC(C3)C1)C2,0.0993,-0.728,0.0018,-0.817,-0.746,-0.468,-0.851,-0.0424 (inactive),0.0779,-0.369,-0.404,-0.251 (inactive),0.418 (inactive),-1.23 (inactive),0.258,0.64 (inactive),-0.477,-1.43,-1.94,0.0645
COc1ccccc1CN1C(=O)c2ccccc2[C@](Cc2ccccc2I)(C(=O)NC(C)C)[C@@H]1c1ccc(CO)cc1,-0.515,0.49,-0.0296,0.732,1.43,1.7,1.15,-2.79 (inactive),0.614,0.0373,1.53,0.188 (inactive),0.0889 (inactive),0.152 (inactive),2.05,-1.01 (inactive),-0.158,1.22,1.06,0.0583
COc1ccccc1CN1C(=O)c2ccccc2[C@@H](C(=O)NC(C)C)[C@@H]1c1ccc(CO)cc1,-0.0001,-0.487,0.0451,0.761,1.53,1.13,1.31,-1.41 (inactive),0.676,0.281,1.51,-0.309 (inactive),-0.0831 (inactive),-0.352 (inactive),2.36,1.02 (inactive),0.12,0.885,1.09,0.14
CC=CC(O)C1C=CC2C(=O)N(C)C(=O)C2N1Nc1ccc([N+](=O)[O-])cc1[N+](=O)[O-] (stereo not given),0.028,-0.183,-0.185,-0.0156,-0.346,1.2,1.29,0.639 (inactive),-0.441,0.312,0.0758,0.837 (inactive),0.325 (inactive),1.67 (inactive),3.57,-1.06 (inactive),-0.0478,-0.448,-0.44,-0.342
C=CC[C@@]1(C(=O)O)N=C(c2ccc(OCCCO)cc2)O[C@@H]1c1ccccc1,0.522,3.13,0.206,0.553,0.63,2.08,1.34,0.19 (inactive),-0.55,0.212,1.11,0.639 (inactive),-2.39 (inactive),-0.203 (inactive),3.22,0.572 (inactive),-0.166,-0.0356,-0.645,-0.315
C=C(COC)/C(=C/C[C@@H](OC(=O)c1ccncc1)c1ccc(OCCO)cc1)c1cnc2ccccc2c1,-0.0384,0.651,0.124,1.15,1.74,-0.578,1.2,-1.73 (inactive),0.28,-0.0994,1.54,-2.16 (inactive),-1.05 (inactive),-0.263 (inactive),2.55,1.12 (inactive),-0.0802,1.54,1.01,-0.0531
CCOc1cc(C(O)C2C=CC3C(=O)N(C)C(=O)C3N2N2CCCCC2)ccc1O (stereo not given),-0.152,0.38,0.0421,0.348,0.885,1.45,0.496,0.133 (inactive),0.707,0.0139,0.163,1.26 (inactive),0.803 (inactive),1.63 (inactive),2.56,-0.613 (inactive),0.0209,-0.185,0.0152,0.0054
CC(C)C(O)C1C=CC2C(=O)N(C)C(=O)C2N1Nc1ccccc1 (stereo not given),0.383,0.681,0.364,0.914,1.69,1.19,1.37,2.73 (inactive),1.35,0.67,0.694,0.324 (inactive),-0.163 (inactive),0.204 (inactive),3.3,-0.381 (inactive),0.873,0.206,0.707,0.515
COC(=O)C1(Cc2ccccc2)C=C2C(=C(c3ccccc3)C(=O)C2C)CN1 (stereo not given),2.22,0.0069,0.731,1.21,1.19,1.45,1.01,0.943 (inactive),1.87,2.63,-1.24,-0.175 (inactive),-0.183 (inactive),0.269 (inactive),1.29,-0.749 (inactive),1.32,-1.58,0.885,1.29
CC(C)N1CC=CC23O[C@@H]4C=CCOC(=O)[C@@H]4[C@H]2C(=O)N(C(C)CO)[C@@H]3C1=O (stereo not given in full),0.377,-1.2,-0.071,-0.536,-1.11,2.17,0.9,0.106 (inactive),-0.508,-0.593,-1,-0.741 (inactive),-0.06 (inactive),-0.0277 (inactive),-0.163,-0.0334 (inactive),0.119,-1.03,-0.66,-0.199
COc1cc2c(cc1OC)CN(C(=O)[C@@H]1[C@H]3C(=O)O[C@H](c4ccccc4)[C@H](c4ccccc4)N3[C@H](c3ccccc3OCCO)[C@@]13C(=O)Nc1ccc(C#CC4(O)CCCCCC4)cc13)CC2,-0.0079,0.955,-0.0573,0.201,0.463,0.935,1.2,-0.066 (inactive),-0.0613,-0.123,1.54,2.74 (inactive),0.563 (inactive),5.14 (inactive),2.09,2.26 (inactive),0,0.56,0.896,-0.0357
COCCOC(=O)N1C(=O)[C@@]2(c3cc(C#CC4(O)CCCCCC4)ccc31)[C@H](C(N)=O)[C@H]1C(=O)O[C@H](c3ccccc3)[C@H](c3ccccc3)N1[C@@H]2c1ccccc1OCCO,0.591,1.71,0.121,0.859,1.25,0.735,1.3,0.129 (inactive),0.239,0.141,1.54,1.53 (inactive),-0.0153 (inactive),4.1 (inactive),2.49,0.58 (inactive),-0.484,1.09,1.08,0.445
CO[C@H]1O[C@H](CO)[C@@H](OC(=O)Nc2ccccc2-c2ccccc2)[C@H](OC(=O)Nc2ccc3c(c2)OCO3)[C@@H]1OC(=O)Nc1ccc2c(c1)OCO2,0.0632,0.291,0.0826,0.733,1.44,1.62,1.4,5.64 (inactive),1.2,0.141,1.53,2.06 (inactive),0.798 (inactive),6.35 (inactive),3.16,0.0976 (inactive),-0.0269,0.91,1.07,-0.0177
COc1ccc([Si](C)(C)[C@@H]2[C@@H](CCO)O[C@]3(C(=O)N(Cc4cccc(N5C(=O)c6cccc7cccc5c67)c4)c4ccccc43)[C@H]2C)cc1,0.385,-0.106,-0.156,0.691,-0.314,0.779,0.966,-0.34 (inactive),-0.0576,-0.236,1.22,2.2 (inactive),2.22 (inactive),38.9 (active),1.24,0.399 (inactive),-0.0931,-0.25,0.267,-0.221
CC(C)C(=C=CC[C@@H](O)c1ccccc1OCCO)C[C@@H](O)COCc1ccccc1,-0.248,0.399,-0.072,0.729,0.429,1.13,0.865,-3.84 (inactive),0.592,-0.199,1.29,-19.2 (active),-20.5 (active),-3.68 (inactive),1.16,1.44 (inactive),-0.139,1.24,0.388,0.001
CN(C)CCCNC(=O)[C@@H]1c2ccccc2C(=O)N(Cc2ccc(OC(F)(F)F)cc2)[C@H]1c1ccc(CO)cc1,-0.212,-0.103,-0.113,-0.133,-0.0854,1.22,1.15,-1.22 (inactive),0.18,0.287,1.54,-1.02 (inactive),-1.06 (inactive),-1.41 (inactive),2.22,-0.883 (inactive),-0.0654,0.912,0.951,-0.171
